These are literature values, as cited in PubChem BioAssay AID977611.

The data set is described as follows: PubChem AID 977611. The following applies: PDB protein-ligand complexes, literature Kd.

In all, about 3,900 compounds went through this assay and about 3,900 (100%) were called active. No cut-off is given here; in the data, nearly all actives have Kd up to about 4200 µM. So high a share suggests a set chosen from earlier hits. This is one part of the list. *1 amine or outer side, *2 acyl side, *3 side chain or, on linkers, in order; H or OH if unused. Where a SMILES comes first, the peptide text is derived from it. Non-standard residues stand in square brackets, D forms with d. Square brackets hold non-standard residues; d marks the D form. Residues, ends and D or L forms follow the SMILES beside them. Peptide text beside a SMILES is read from it. [ ]: non-standard residue; d: D form. Thr(P(OH)3+) = C[C@@H](O[P+](O)(O)O)[C@H](N)C(=O)O; X1 = C[C@H](O[P+](O)(O)O)[C@H](N[*:1])C(=O)[*:2]; Lys(Me3) = C[N+](C)(C)CCCC[C@H](N)C(=O)O; Orn(CH(NH2)2) = NC(N)NCCC[C@H](N)C(=O)O; Lys(Me2) = CN(C)CCCC[C@H](N)C(=O)O

As a reminder, the Kd is a measure of binding affinity in units of concentration. With `CC(=O)N1CCC[C@H]1C(=O)N1CCC[C@H]1C(=O)NCC(=O)N1CCC[C@H]1C(=O)N1CCC[C@H]1C(=O)NCC(=O)N1CCC[C@H]1C(=O)N[C@H](C(=O)NCC(=O)N1CCC[C@H]1C(=O)N[C@@H](CCCNC(N)N)C(=O)NCC(=O)N1CCC[C@H]1C(=O)N1CCC[C@H]1C(=O)NCC(=O)N1CCC[C@H]1C(=O)N1CCC[C@H]1C(=O)O)[C@@H](C)O` (Ac-PPGPPGPTGP[Orn(CH(NH2)2)]GPPGPP-OH), where the note is “protein: HSP47, PDB entry 3zha”, the Kd is 1 µM (active).

`CC(C)[C@H](NC(=O)[C@H](CO)NC(=O)[C@@H](NC(=O)[C@@H](N)CCCCN)C(C)C)C(=O)N[C@H](C(=O)N[C@@H](CCCNC(N)N)C(=O)N[C@H](C(=O)N1CCC[C@H]1C(=O)N1CCC[C@H]1C(=O)N[C@@H](CCCCN)C(=O)N[C@@H](CO)C(=O)N1CCC[C@H]1C(=O)N[C@@H](CO)C(=O)O)[C@H](C)O[P+](O)(O)O)C(C)C` (H-KVSVV[Orn(CH(NH2)2)][X1]PPKSPS-OH): the dissociation constant (Kd) (protein: Pin1 WWdomain, PDB entry 1i8h) is 29 µM (active).

For `CNC(CSSC[C@H](NC(=O)CC[C@H](N)C(=O)O)C(=O)NCC(=O)O)C(=O)NCC(=O)O` (stereo partly specified), the Kd (protein: PUTATIVE AMINO ACID BINDING PROTEIN, PDB entry 4c0r) was 12.2 µM (active).

In the case of `N[C@@H](CCC(=O)N[C@@H](CS)C(=O)NCC(=O)O)C(=O)O`, the Kd (protein: mitochondrial ABC transporter, Atm1, PDB entry 4myh) is 23 µM (active) and the Kd (protein: protein yqjG, PDB entry 4g0l) was 6.5 µM (active).

H-SQEKFFQELFDS-OH: for the setting “protein: Peroxisomal Membrane Anchor Protein Pex14, PDB entry 2w85”, the Kd was 9.17 µM (active).

As to `CC(C)C[C@H](NC(=O)[C@H](CC(C)C)NC(=O)[C@H](CCC(=O)O)NC(=O)[C@@H](N)CO)C(=O)N[C@@H](CCCCN)C(=O)N[C@@H](Cc1ccc(O)cc1)C(=O)N[C@@H](CC(C)C)C(=O)N[C@H](C(=O)N[C@H](C(=O)O)[C@@H](C)O)[C@@H](C)O` (H-SELLKYLTT-OH), the Kd (protein: the ligand binding domain (LBD) of the estrogen-related receptor ? (ERR?, NR3B1), PDB entry 1xb7) was 0.6 µM (active).

In the case of `NS(=O)(=O)c1ccc(CNc2ncnc(NCc3ccccc3)c2[N+](=O)[O-])cc1`, where the note is “protein: human carbonic anhydrase II, PDB entry 3mhm”, the Kd is 0.1 µM (active).

Consider `CC(C)[C@H](NC(=O)[C@H](CCCCN(C)C)NC(=O)[C@H](CO)NC(=O)[C@H](CCCN=C(N)N)NC(=O)[C@H](C)NC(=O)[C@@H](NC(=O)[C@@H](N)CCCN=C(N)N)[C@@H](C)O)C(=O)O` (H-RTARS[Lys(Me2)]V-OH), for which the Kd (protein: Chromodomain-helicase-DNA-binding protein 1 CHD1, PDB entry 4o42) was 22 µM (active).

As to `CC(C)[C@H](NC(=O)[C@H](CCCC[N+](C)(C)C)NC(=O)[C@H](CO)NC(=O)[C@H](CCCN=C(N)N)NC(=O)[C@H](C)NC(=O)[C@H](C)NC(=O)[C@@H](N)CCCN=C(N)N)C(=O)O` (tested in a mixture with another compound) (H-RAARS[Lys(Me3)]V-OH), under “protein: Chromodomain-helicase-DNA-binding protein 1 CHD1, PDB entry 4nw2”, the Kd was 29 µM (active).

Consider `CC[C@H](C)[C@H](NC(=O)[C@@H](N)CC(N)=O)C(=O)N[C@H](C(=O)N[C@@H](CCC(N)=O)C(=O)N1CCC[C@H]1C(=O)N[C@H](C(=O)N[C@@H](CCC(N)=O)C(=O)N[C@@H](CCC(N)=O)C(=O)N[C@@H](CO)C(=O)N[C@H](C(=O)O)[C@@H](C)O)[C@@H](C)O[P+](O)(O)O)[C@@H](C)O[P+](O)(O)O` (H-NI[Thr(P(OH)3+)]QP[Thr(P(OH)3+)]QQST-OH), for which the Kd (protein: the yeast Dun1 FHA domain, PDB entry 2jql) is 0.3 µM (active).

As to `CC[C@H](C)[C@H](NC(=O)[C@@H](N)CC(N)=O)C(=O)N[C@H](C(=O)N[C@@H](CCC(N)=O)C(=O)N1CCC[C@H]1C(=O)N[C@H](C(=O)N[C@@H](CCC(N)=O)C(=O)N[C@@H](CCC(N)=O)C(=O)N[C@@H](CO)C(=O)N[C@H](C(=O)O)[C@@H](C)O)[C@@H](C)O)[C@@H](C)O[P+](O)(O)O` (H-NI[Thr(P(OH)3+)]QPTQQST-OH), the Kd (protein: Rad53 FHA1 domain, PDB entry 2jqi) is 10 µM (active).

With `Cn1c[n+]([C@@H]2O[C@H](CO[P+](O)(O)O[P+](O)(O)O)[C@@H](O)[C@H]2O)c2c1C(=O)NC(N)N2` (stereo partly specified), the equilibrium dissociation constant (Kd) (protein: rRNA N-glycosidase, PDB entry 4emf) is 0.0839 µM (active).

For `Cn1c[n+]([C@@H]2O[C@H](CO[P+](O)(O)O[P+](O)(O)O[P+](O)(O)O)[C@@H](O)[C@H]2O)c2c1C(=O)NC(N)N2` (stereo partly specified), the Kd (protein: rRNA N-glycosidase, PDB entry 4emr) was 0.0321 µM (active).

`C[C@H]1COCCN1C[C@H]1CN(S(=O)(=O)c2cccs2)CCN1c1ccc([C@@](C)(O)C(F)(F)F)cc1`: the equilibrium dissociation constant (Kd) (protein: Glucokinase regulatory protein, PDB entry 4ly9) is 0.007 µM (active).

On to `COC(=O)c1cc(Nc2ncnc3[nH]ccc23)ccc1Br`, for which the Kd (protein: TAU-TUBULIN KINASE 1, PDB entry 4btm) was 4.1 µM (active).

In the case of `CC[C@H](C)[C@H](NC(=O)[C@@H](N)CCCNC(N)N)C(=O)N[C@@H](CCC(N)=O)C(=O)N[C@@H](CCCNC(N)N)C(=O)N[C@@H](CC(N)=O)C(=O)N[C@@H](CCCCN)C(=O)N[C@@H](C)C(=O)N[C@@H](C)C(=O)N[C@@H](C)C(=O)N[C@@H](CC(C)C)C(=O)N[C@@H](CC(C)C)C(=O)N[C@@H](CCCNC(N)N)C(=O)N[C@@H](CC(C)C)C(=O)N[C@@H](C)C(=O)N[C@@H](C)C(=O)N[C@@H](CCCNC(N)N)C(=O)O` (H-[Orn(CH(NH2)2)]IQ[Orn(CH(NH2)2)]NKAAALL[Orn(CH(NH2)2)]LAA[Orn(CH(NH2)2)]-OH), the Kd (protein: RPA32(C-terminal domain of Replication protein A,172-270), PDB entry 1dpu) is 1 µM (active).

Take `CC[C@H](C)[C@H](NC(=O)[C@H](CC(C)C)NC(=O)[C@H](CCCNC(N)N)NC(=O)[C@@H](N)CC(N)=O)C(=O)N[C@@H](CC(C)C)C(=O)O` (H-N[Orn(CH(NH2)2)]LIL-OH): where the note is “protein: Chaperone protein DnaK, PDB entry 4ezy”, the Kd is 2.26 µM (active).

As to `CC[C@H](C)[C@H](NC(=O)[C@H](CC(N)=O)NC(=O)[C@H](CCSC)NC(=O)[C@@H](N)CCCNC(N)N)C(=O)N[C@@H](CCC(N)=O)C(=O)N[C@@H](CCSC)C(=O)N[C@@H](CC(C)C)C(=O)N[C@@H](CC(C)C)C(=O)N[C@@H](CCC(=O)O)C(=O)N[C@@H](C)C(=O)N[C@@H](C)C(=O)N[C@@H](CC(=O)O)C(=O)N[C@@H](Cc1ccc(O)cc1)C(=O)N[C@@H](CC(C)C)C(=O)N[C@@H](CCC(=O)O)C(=O)N[C@@H](CCCNC(N)N)C(=O)O` (H-[Orn(CH(NH2)2)]MNIQMLLEAADYLE[Orn(CH(NH2)2)]-OH), the Kd reads like this: (protein: mammalian Sin3A PAH2 domain, PDB entry 1g1e) 0.029 µM (active); (protein: mammalian mSin3A (mSin3A) PAH2 domain, PDB entry 1s5q) 5.2 µM (active).

In the case of `CC[C@H](C)[C@H](NC(=O)[C@H](C)NC(=O)[C@H](CCC(=O)O)NC(=O)[C@H](CCCNC(N)N)NC(=O)[C@H](CC(C)C)NC(=O)[C@H](Cc1ccc(O)cc1)NC(=O)[C@H](CCCNC(N)N)NC(=O)[C@H](CC(=O)O)NC(=O)[C@H](CC(=O)O)NC(=O)[C@@H](N)CC(=O)O)C(=O)N[C@@H](CCC(N)=O)C(=O)N[C@@H](CCC(=O)O)C(=O)N[C@@H](Cc1ccc(O)cc1)C(=O)N[C@@H](CC(=O)O)C(=O)N[C@@H](CC(N)=O)C(=O)N[C@H](C(=O)N[C@@H](C)C(=O)N[C@@H](CCCCN)C(=O)O)[C@@H](C)CC` (H-DDD[Orn(CH(NH2)2)]YL[Orn(CH(NH2)2)]EAIQEYDNIAK-OH), the Kd (protein: N terminal domain of Harmonin, PDB entry 2kbr) was 25.4 µM (active).
